In article PMC12136788 one finds binding signal data, which are given here for 14 molecules.

To fix the notation:
T1: UNK ZnF1-3 (human, UniProt Q9C0B0 31-174)
T1 sequence: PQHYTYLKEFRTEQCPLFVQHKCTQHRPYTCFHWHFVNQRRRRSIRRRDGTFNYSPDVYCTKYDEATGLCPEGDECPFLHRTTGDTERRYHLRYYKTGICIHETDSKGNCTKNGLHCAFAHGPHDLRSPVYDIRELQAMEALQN

B1: chr7:112757510:112757511:-_ENSG00000214194_ENST00000397764|hu_mus|FALSE|FALSE (ssRNA)
RNA: GGGAGUUCUACAGUCCGACGAUCCUUUCUUGCGUAUAUCCCCAAGCAAGCACAGAUGCCGGUAAUGCUGAGAACCACACCUAAUAAGAGUGCAAUCGCGUCUCCAGCUUCCACUGCUUCAACAACAGGCAGGAUCAAAAGCAGCAACAGAGGAUUGAGCAUCA
B2: chr9:49312907:49312908:-_ENSMUSG00000039542_ENSMUST00000166811|mus_hu|motif|central (ssRNA)
RNA: GGGAGUUCUACAGUCCGACGAUCAGCUGCAAUUUGGCAUUCGUCCUAUAAAAUAAGAGUCUACGUGGGAAUUGAAUUCAGCGGGAAAGGGUGACACACUUUGCAUACUGAACAAAUACAAAGUGAACAGAAAUUAUAACUUAUCAACAGAGGAUUGAGCAUCA
B3: chr6:168291551:168291552:+_ENSG00000130396_ENST00000400822|hu_hu|motif|central (ssRNA)
RNA: GGGAGUUCUACAGUCCGACGAUCGUGUUUCUUGGUUUUCUUUGGGAUGUGGUCUGGUGGCCUCCUCUUCAACUGAAAGACGGAAAUCCCUUUGUCACUUGGCCAUUCCCUGAAGAUUUGUAAAGGACACUCAUCAUCAUCAAGCAACAGAGGAUUGAGCAUCA
B4: 19737984_19738104_982_3pUTR_ENSG00000105849_ENST00000222567|human|control|control (ssRNA)
RNA: GGGAGUUCUACAGUCCGACGAUCGGUGGGGUAAAUUCGGCCUCUUCACUGUGUUUUCUUUUCUUUUUUUUCUUUUUAUGGUCACUUUGGUAACCACUGGAGUCACUGCCUUGGAAAACAGGGUCCUGGUCCUGAACUUCCUGGCAACAGAGGAUUGAGCAUCA
B5: chr1:220276048:220276049:+_ENSG00000067704_ENST00000302637|hu_hu|hu_hu_hu_mus_True|18_78 (ssRNA)
RNA: GGGAGUUCUACAGUCCGACGAUCGCAAAUUGCCUGGUUGGCGGGAAUUGUCCAAGGUUGUGUGGUCCAAACUAAAACGCUAACAGGGGAUGAGGCAUCUGUAAGAGACUCCAACUUUGGAGAAGGCCUCAGGAGGGGGAAUCUCAACAGAGGAUUGAGCAUCA
B6: chr19:58207738:58207739:+_ENSMUSG00000054843_ENSMUST00000077282|mus_mus|motif|central (ssRNA)
RNA: GGGAGUUCUACAGUCCGACGAUCUAAUUGGCCACAGAGUUAACAGUAGUGUGUGACAUUGCAUUAAUUCCAUAAUUAUCGGAAAUUCAAAAAUUUUAAAGUUUUAAGAACCUGGGGGAUUCACAGUGGAUGAGGCCUGACAGCCAACAGAGGAUUGAGCAUCA
B7: chr5:143664956:143664957:-_ENSMUSG00000029580_ENSMUST00000100497|mus_mus|FALSE|FALSE (ssRNA)
RNA: GGGAGUUCUACAGUCCGACGAUCAUACAUCAAGUUGGGGGGACAAAAAAAAGGGAGGCCUCAGACCUGGGCCAUUCAGAAAUUAAAAACAAAAAUGAAGUAUUAAGGCGGAAGAUUUAAAAAAAUUUUUGCAGUACAUAAUUUCAACAGAGGAUUGAGCAUCA
B8: chr14:102368134:102368135:+_ENSG00000078304_ENST00000445439|hu_hu|hu_hu_hu_mus_True|68_88 (ssRNA)
RNA: GGGAGUUCUACAGUCCGACGAUCAAGAGGCUCCAUGAUCUUCACAAAUUCUGAUGGUUCAAUUACAUCUAAAAUCUCUUCUAAUUCAUUUAAGAACAUUACUUCUUUUGGACUGUGAGUCUUUGGCCAGUAUUUGAGAAGUGCCAACAGAGGAUUGAGCAUCA
B9: chr5:143664956:143664957:-_ENSMUSG00000029580_ENSMUST00000100497|mus_hu|FALSE|FALSE (ssRNA)
RNA: GGGAGUUCUACAGUCCGACGAUCUCUCAAGUUGGGGGACAAAAAAGGGGGAAGGGGGGGCACGAAGGCUCAUCAUUCAAAAUAAAACAAAAUAAAAAAGUAUUAAGGCGAAGAUUAAAAAAAUUUUGCAUUACAUAAUUUACACAACAGAGGAUUGAGCAUCA
B10: chr6:114281168:114281169:-_ENSG00000196591_ENST00000368632|hu_hu|hu_hu_hu_mus_True|8_98 (ssRNA)
RNA: GGGAGUUCUACAGUCCGACGAUCUUCCAUUUUUCGGUAUAAGCCAUAAUUUAGCAGCAAGUUAUGAGUCAUCCGGAUUCUAUGAGGCUUCAUGGGAUGACCCUGGCCAUAAUAAUAAUUGCCAAUAUCACAGAUUCAGUAGUACAACAGAGGAUUGAGCAUCA
B11: chr14:102368134:102368135:+_ENSG00000078304_ENST00000445439|hu_hu|hu_hu_hu_mus_True|48_68 (ssRNA)
RNA: B8 RNA with U48C, A87G
B12: chr10:35314101:35314102:-_ENSG00000108094_ENST00000537177|hu_hu|FALSE|FALSE (ssRNA)
RNA: GGGAGUUCUACAGUCCGACGAUCUUCACCUGUACACAGAUAAUGUAACCAUGUAAGUUUCCUUCCACUGAAAUGUUGGCUAUAAAAUAAUUCAAACAUCUGUACACUUUUUUCUAAUUCCUGGGGAAUUGCAAACGUAGAUGACAACAGAGGAUUGAGCAUCA
B13: chr16:75327710:75327711:-_ENSG00000153774_ENST00000283882|hu_hu|FALSE|FALSE (ssRNA)
RNA: GGGAGUUCUACAGUCCGACGAUCAUUUAAGGACAAAUUUUUAAAAGUAAAGUGAAUGAAACCAUUUGUGAUUAAGAUACAUAGACAGAACUUCAAUGUAGAAAAAAAAAAGACCUUGCUGGGAAACAGAUGAUGAGAAACACUCAACAGAGGAUUGAGCAUCA
B14: chr4:144460044:144460045:+_ENSG00000153147_ENST00000283131|hu_mus|hu_hu_hu_mus_False|98_98 (ssRNA)
RNA: GGGAGUUCUACAGUCCGACGAUCACGGUCCAUAGCCUGAAGAUCUACUUGCGGAUUCCAAUCUGAGUCAUAUAAAAUGACUACAUCAGCAGUUGCAAGAUUGAUGCCCAGACCACCAGCACGUGUGCUUAGCAUAAAUACAAACAACAGAGGAUUGAGCAUCA

Changes are numbered by the printed parent chain. Whole data set: some 24,000 sequences, median “enrichment r” near 0.99, cut for the highest 2% near 3.7. The full list was thinned out, with the highest values kept by preference.

For the experiment, the target named is T1, UNK ZnF1-3. Nature of the experiment: nsRBNS (natural sequence RNA bind-n-seq); RBNS binding buffer (assumed for nsRBNS): 25 mM Tris pH 7.5, 150 mM KCl, 3 mM MgCl2, 0.01% Triton X-100, 500 ug/ml BSA, 20 U/ml SUPERase-In, 4 C; UNK is unkempt and MSI1 is Musashi-1; names of the RNAs are library labels; protein concentration not given here; high values mean tight binding.
On to B1, for which the binding signal was determined as 1.38 enrichment R.

For B2, the binding signal came out at 3.41 enrichment R.

B3 came in with a binding signal of 0.53 enrichment R.

Take B4: the binding signal was determined as 0.463 enrichment R.

For the molecule B5, the binding signal amounted to 2.05 enrichment R.

Molecule B6 had a binding signal of 4.11 enrichment R.

In the case of B7, the binding signal amounted to 6.75 enrichment R.

In turn, B8 registered a binding signal of 0.758 enrichment R.

Turning to B9, the binding signal is 8.16 enrichment R.

As for B10, the binding signal came out at 0.99 enrichment R.

In turn, B11 came in with a binding signal of 0.708 enrichment R.

For B12, the binding signal worked out at 1.11 enrichment R.

With B13, the binding signal is 1.71 enrichment R.

In turn, B14 yielded a binding signal of 1.14 enrichment R.
